This is a sample that favours compounds with a hit; in the whole collection about 0.62% have one here.
TSHR antag = blocks TSH signaling through the human TSH receptor; TSHR-expressing cells, TSH-stimulated cAMP HTRF, 2 h; active compounds read low; 330,000 tested, 0.2% active; activity change, negative = inhibition, % at 11.5 µM;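 active = activity change below a set negative limit, meaning inhibition stronger than a set level, cut at about -70% in these data; inconclusive = activity change between two set negative limits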; also: % is scaled to controls: 0 for no effect and ±100 for the full control effect
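Read-out is FRET at 665 nm (cryptate excitation 337 nm) from a cryptate-tagged anti-cAMP antibody, competed by cell cAMP against cAMP-d2. Compounds are tested on freshly harvested TSHR cells challenged with 4nM TSH (EC80) for 2 hours at 37 deg C.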
p53 reactivator = restores transcriptional activity of mutant p53; H1299 p53-A138V BP100-luciferase reporter, luminescence, 24 h; Potency, µM (highest dose often 92.2 µM), for the others: at the top dose activity change, positive = activation, most hits filed as activators; 320,000 tested, 0.063% active; active = well fitted activation curve with a large enough effect; inconclusive = small, poorly fitted or top-dose-only effect; inactive = no such curve, though single readings can be large or run the other way; also: potency is read from the fitted curve at half-maximal effect; % of control where 0% means no effect; nearly all actives have a fitted effect of over 45% in size
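p53-null H1299 cells stably carrying temperature-sensitive p53-A138V and a BP100-luciferase reporter were pinned with compounds (4-point, 1:5 series) and held 24 hrs at 37 deg C. Luminescence was read 10 min after detection reagent.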
Rango complex inh = inhibitors of Rango-importin beta complex formation. Q14974. Rango CFP/YFP FRET sensor + importin beta, 45 min. Potency, µM (highest dose often 92.2 µM), inactives show at the highest dose inhibition of complex formation. 340,000 tested, 0.031% active. AID 540263;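 also: potency is read from the fitted curve at half-maximal effect; 0% = DMSO wells and 100% = buffer wells lacking importin beta; nearly all actives have a fitted effect of over 15% in size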
Target sequence (Q14974 whole entry, looked up): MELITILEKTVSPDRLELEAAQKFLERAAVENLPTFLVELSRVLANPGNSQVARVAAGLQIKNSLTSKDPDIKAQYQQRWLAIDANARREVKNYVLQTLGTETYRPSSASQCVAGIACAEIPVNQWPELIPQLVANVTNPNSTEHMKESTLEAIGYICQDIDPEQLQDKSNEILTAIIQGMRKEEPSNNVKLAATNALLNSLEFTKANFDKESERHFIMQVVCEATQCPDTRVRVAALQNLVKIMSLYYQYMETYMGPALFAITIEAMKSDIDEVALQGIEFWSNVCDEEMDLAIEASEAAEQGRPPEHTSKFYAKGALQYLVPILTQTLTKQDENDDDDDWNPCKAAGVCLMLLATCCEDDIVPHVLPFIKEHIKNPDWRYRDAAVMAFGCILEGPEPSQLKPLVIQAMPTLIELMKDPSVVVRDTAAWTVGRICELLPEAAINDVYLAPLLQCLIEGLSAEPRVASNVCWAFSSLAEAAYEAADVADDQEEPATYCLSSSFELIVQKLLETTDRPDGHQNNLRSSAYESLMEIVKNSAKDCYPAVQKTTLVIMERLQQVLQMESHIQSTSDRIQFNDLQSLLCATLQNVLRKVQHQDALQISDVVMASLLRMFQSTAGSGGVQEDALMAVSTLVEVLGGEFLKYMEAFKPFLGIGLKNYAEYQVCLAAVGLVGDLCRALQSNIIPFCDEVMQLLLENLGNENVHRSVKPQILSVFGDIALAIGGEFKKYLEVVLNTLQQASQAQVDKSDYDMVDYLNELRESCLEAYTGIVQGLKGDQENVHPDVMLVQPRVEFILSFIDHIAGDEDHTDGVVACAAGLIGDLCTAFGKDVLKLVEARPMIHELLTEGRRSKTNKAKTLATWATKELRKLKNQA
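FRET biosensor Rango (snurportin 1 IBB between N-terminal EYFP and C-terminal Cerulean), 50 nM in PBS/1 mM DTT/0.02% Tween-20/0.1% BSA, preincubated 5 min RT with compound; 0.125 microM importin beta added, 45 min RT, CFP/YFP FRET ratio read.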
pAkt inh = Akt phosphorylation inhibition; Neuro2A IGF-stimulated pAkt S473 HTRF, 20 min; active compounds read low; activity change, % for hits at 50 µM; 360,000 tested, 0.32% active; AID 651550; in the data active = activity change below about -80%; inconclusive = mostly about -51% to -80%; also: % is scaled to controls: 0 for no effect and ±100 for the full control effect
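Neuro2A cells in DMEM with 0.5% FBS, overnight at 37 deg C, given compound at single 50 µM final, then IGF (6 nM final) for 20 min at 37 deg C. Lysed; phospho-Akt Ser473 by HTRF after 24 h, 665/615 ratio.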
Rango dissoc inh = prevents RanGTP from dissociating the Rango-importin beta complex; Potency, µM (highest dose often 46.1 µM), for the others: at the highest dose activity change, negative = inhibition; 340,000 tested, 0.071% active; O95149+P62826; Biochemical FRET Rango-importin beta, RanGTP-induced dissociation; also: potency is read from the fitted curve at half-maximal effect; % of control where 0% means no effect; nearly all actives have a fitted effect of over 45% in size
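FRET read at 45 min, room temperature: inhibitors block the CFP/YFP signal rise when RanGTP (0.6 uM Ran, 2 mM GTP, 0.2 uM RCC1) frees Rango (0.1 uM) from importin beta (0.25 uM). Pre-read after 5 min compound exposure flags interference.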
Active calls of the source: *; i = inactive; ? = inconclusive; / = no result given; [ ] = remark or other dose. Unless noted, calls follow the shape of the full dose curve.

SMILES	TSHR antag	p53 reactivator	Rango complex inh	pAkt inh	Rango dissoc inh
Cc1ccc(-c2cnn(-c3cccc(C(F)(F)F)c3)c2N)cc1	-5.4	?	-0.2%	i	-3.4%
Cc1ccccc1CS(=O)(=O)c1ncc(Cl)c(C(=O)Nc2ccc(F)cc2)n1	-73.8*	-28.2%	-1.2%	/	1.9%
OC(c1ccccc1)(c1nc(-c2ccc3ccccc3c2)cs1)C(F)(F)F (configuration not stated)	/	/	/	i	/
O=C(CCCC(=O)OCC(F)(F)C(F)F)Nc1ccc(NC(=O)CCCC(=O)OCC(F)(F)C(F)F)cc1	14.3	-4.2%	-0.8%	i	-6.7%
CCc1ccc(-c2csc(-c3c[nH]c4ccccc34)n2)cc1	8.6	20µM*	-1.1%	i	1.7%
CCN(CC)C(=O)c1ccc2nc(-c3ccccc3)c(-c3ccccc3)nc2c1	-3.1	-4.5%	-2.1%	i	5.3%
O=C(Nc1ncc2c(n1)-c1ccccc1CC2)c1ccc(F)cc1	5.3	-3.1%	1.0%	-119.6%*	9.7%
CC(=O)Cc1nsc(NC(=O)c2ccc(COc3cccc(C)c3)o2)n1	-1.6	-0.3%	-3.7%	i	9.7%
COC(C(=O)Nc1ccnn1C1CCN(Cc2cccc(C)n2)CC1)c1ccccc1 (configuration not stated)	12.3	4.8%	0.4%	i	-6.3%
CC(=O)Nc1sc2c(c1C(c1cccs1)N1CCOCC1)CCCC2 (configuration not stated)	-3.5	-6.2%	0.5%	-109.6%*	-9.7%
COc1ccc(-c2nnc(SCC(=O)NC(=O)Cc3ccccc3)n2C)cc1	-22.2	10.1%	1.3%	i	-8.0%
CCCCn1nnnc1SCC(=O)NCc1ccccc1	8.4	0.0%	-0.3%	-114.7%*	1.5%
c1ccc(-c2nn3c(C4CCCCC4)nnc3s2)nc1	-6.7	-3.5%	-0.7%	i	1.0%
O=[N+]([O-])c1cccc2ccc(/C=C/c3ccc(Cl)cc3)nc12	1.0	?	4.9%	i	4.9%
Cc1ccccc1NC(=O)/C=C/c1ccc([N+](=O)[O-])s1	-15.8	-35.4%	?	i	0.651µM*[inhibitor]
CCCN(CCC)C(=O)c1cn(CC)c2ccc(S(=O)(=O)N3CCCCC3)cc2c1=O	3.4	-7.9%	0.7%	i	11.5%
O=C(O)c1cc(-c2ccc3c(c2)OCO3)nc2ccc(Cl)cc12	25.0	?	0.9%	i	1.6%
Cc1csc(CNc2ncnc3ccc(-c4ccco4)cc23)c1	1.6	/	/	/	/
Cc1ccc(SCC(=O)NC(=O)NCc2ccco2)cc1C	-1.2	-2.3%	/	/	/
O=C(COc1c(F)c(F)cc(F)c1F)NC(=O)NC1CCCC1	-7.1	0.6%	-0.1%	i	0.3%
CC(C)C1Nc2ccc(C(=O)N3CCN(c4ccccn4)CC3)cc2NC1=O (configuration not stated)	-113.3*	11.5%	1.9%	i	17.8%
CNC(=O)c1c(NC(=O)c2ccc(S(=O)(=O)N3CCCCC3)cc2)sc2c1CCN(C(C)C)C2	-1.1	19.2%	?	i	?
Cc1cc(NC(=O)CSc2nnc(COc3ccccc3)o2)no1	-7.2	-12.6%	-0.9%	-127.1%*	-9.1%
O=C1C(Cl)=C(Nc2ccccc2)C(=O)c2ccccc21	-2.6	-18.0%	-1.0%	i	-18.6%
CC(=O)c1cccc(NC(=O)CCCSc2ccccc2)c1	-81.4*	5.4%	-0.2%	i	18.5%
SMILES	TSHR antag	p53 reactivator	Rango complex inh	pAkt inh	Rango dissoc inh
COc1cc(C)c(Cl)cc1S(=O)(=O)N1CCCC1	-3.1	-2.2%	0.6%	i	11.0%
COc1cccc(/C=C(\C#N)c2nc3ccc(C)cc3[nH]2)c1OCC(=O)O	4.8	/	?	i	16.4µM*
COc1ccc(C(O)P(=O)(O)CCc2ccccc2)cc1 (configuration not stated)	18.3	-5.5%	1.5%	-109.2%*	5.5%
CCOC(=O)c1cc2sc(C)cc2n1C(C)C(=O)OCC (configuration not stated)	10.3	1.5%	4.7%	/	-4.4%
Cn1c(-c2ccccc2)cc2c3no[n+]([O-])c3ccc21	-14.8	7.08µM*	-0.9%	i	2.0%
CC(=O)Oc1ccc(Cn2c(C)c(C(=O)NC3CC3)sc2=O)cc1	/	/	/	i	/
Cc1cccc(-n2c(SCC(=O)N3CCCC3)nc3n[nH]c(C)c3c2=N)c1	-11.0	-5.0%	-1.2%	-103.7%*	-0.9%
Cn1cnc(S(=O)(=O)Nc2ccc(Cl)c(C(F)(F)F)c2)c1	5.9	0.4%	4.4%	i	21.5%
CCOc1cccc2cc(-c3nnc(NCc4ccc5c(c4)OCO5)s3)c(=O)oc12	-3.5	21.2%	?	i	1.3µM*
Cc1nc(SCC(=O)N2CCN(c3ccccc3)CC2)n[nH]1	-89.5*	-4.8%	0.9%	i	48.8%
O/N=C/c1cc(Br)ccc1OCc1ccc(F)cc1	/	/	?	i	16.4µM*
O=C(Nc1nnc([C@H]2C[C@H](O)[C@@H](CO)O2)s1)NC1CCCCC1	/	/	/	i	/
Cc1cc(C2(c3ccc(O)c(C)c3)C(=O)Nc3ccccc32)ccc1O	-5.4	-5.2%	-3.1%	i	9.1%
O=[N+]([O-])c1ccc(N2CCN(C(=S)NC3CCCCC3)CC2)cc1	-15.8	-4.5%	?	-112.4%*	-9.9%
COc1ccccc1CN1CC(C(=O)NCc2cc(C)on2)CCC1=O (configuration not stated)	-10.3	-0.5%	-3.4%	i	-15.5%
CS(=O)(=O)c1ncc(Cl)c(C(=O)Nc2ccc(OC(F)F)cc2)n1	-73.6*	-10.1%	-3.6%	i	9.8%
Cc1ccc2nsnc2c1NC(=O)COc1ccccc1	2.1	-1.9%	1.3%	i	-13.5%
Cc1ccc(OC(=O)COc2ccccc2)c(-n2nc3ccccc3n2)c1	-5.9	?	0.2%	i	28.6%
NC(=O)C1CCN(c2nc(-c3ccccc3Cl)cs2)CC1	4.6	/	/	/	/
O=C(Nc1cccc(Cl)c1)c1cc(N=Nc2ccc([N+](=O)[O-])cc2Cl)ccc1O	-97.6*	5.9%	-3.0%	i	-1.5%
CCCc1[nH]nc2c1C1(C(=O)N(CC)c3ccccc31)C(C#N)=C(N)O2 (configuration not stated)	-4.0	-0.8%	7.7%	-109.8%*	4.3%

Bioassay records from PubChem.
